# Test results from the supplement of paper PMC8728848.
# This is one part of a sample in which the strongest signals are shown more often than they occur.
# Experiments:
# Test in all cases: glycan array binding signal (z-score within array); higher = stronger binding
# Conditions in all cases: glycan notation: IUPAC condensed, linker removed
# [1] = molecular target: GalNAc6S(b1-4)GlcNAc
# Procedure, shortened: (§1)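 The Consortium for Functional Glycomics database supplied 3228 glycan arrays, of which those lacking an available protein sequence were dropped. The binding signal, a within-array Z-score, was averaged across arrays of the same protein sequence and across linkers. Negative scores can be read as non-binding.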
# [2] = molecular target: Glc(a1-4)Glc(a1-4)Glc(a1-4)Glc
# Procedure, shortened: as §1
# [3] = molecular target: Glc(a1-6)Glc(a1-6)Glc(a1-6)Glc
# Procedure, shortened: as §1
# [4] = molecular target: GlcA(b1-6)Gal
# Procedure, shortened: as §1
# [5] = molecular target: GlcNAc(b1-2)[GlcNAc(b1-4)]Man(a1-3)[GlcNAc(b1-4)][GlcNAc(b1-2)[GlcNAc(b1-6)]Man(a1-6)]Man(b1-4)GlcNAc(b1-4)[Fuc(a1-6)]GlcNAc
# Procedure, shortened: as §1
# [6] = molecular target: GlcNAc(b1-3)Gal(b1-4)GlcNAc(b1-2)Man(a1-3)[GlcNAc(b1-3)Gal(b1-4)GlcNAc(b1-2)Man(a1-6)]Man(b1-4)GlcNAc(b1-4)GlcNAc
# Procedure, shortened: as §1
# [7] = molecular target: GlcNAc(b1-3)Gal(b1-4)GlcNAc(b1-3)Gal(b1-4)GlcNAc(b1-2)Man(a1-3)[GlcNAc(b1-3)Gal(b1-4)GlcNAc(b1-3)Gal(b1-4)GlcNAc(b1-2)Man(a1-6)]Man(b1-4)GlcNAc(b1-4)GlcNAc
# Procedure, shortened: as §1
# [8] = molecular target: GlcNAc(b1-3)Gal(b1-4)GlcNAc(b1-3)Gal(b1-4)GlcNAc(b1-2)[GlcNAc(b1-3)Gal(b1-4)GlcNAc(b1-3)Gal(b1-4)GlcNAc(b1-6)]Man(a1-6)[GlcNAc(b1-3)Gal(b1-4)GlcNAc(b1-3)Gal(b1-4)GlcNAc(b1-2)Man(a1-3)]Man(b1-4)GlcNAc(b1-4)[Fuc(a1-6)]GlcNAc
# Procedure, shortened: as §1
# [9] = molecular target: GlcNAc(b1-3)Gal(b1-4)GlcNAc(b1-3)Gal(b1-4)GlcNAc(b1-3)Gal(b1-4)GlcNAc(b1-2)Man(a1-3)[GlcNAc(b1-3)Gal(b1-4)GlcNAc(b1-3)Gal(b1-4)GlcNAc(b1-3)Gal(b1-4)GlcNAc(b1-2)Man(a1-6)]Man(b1-4)GlcNAc(b1-4)[Fuc(a1-6)]GlcNAc
# Procedure, shortened: as §1
# [10] = molecular target: GlcNAc(b1-3)Gal(b1-4)GlcNAc(b1-3)Gal(b1-4)GlcNAc(b1-3)Gal(b1-4)GlcNAc(b1-2)[GlcNAc(b1-3)Gal(b1-4)GlcNAc(b1-3)Gal(b1-4)GlcNAc(b1-3)Gal(b1-4)GlcNAc(b1-6)]Man(a1-6)[GlcNAc(b1-3)Gal(b1-4)GlcNAc(b1-3)Gal(b1-4)GlcNAc(b1-3)Gal(b1-4)GlcNAc(b1-2)Man(a1-3)]Man(b1-4)GlcNAc(b1-4)[Fuc(a1-6)]GlcNAc
# Procedure, shortened: as §1
# [11] = molecular target: Man(a1-2)Man(a1-6)[Man(a1-3)]Man(a1-6)[Man(a1-2)Man(a1-2)Man(a1-3)]Man
# Procedure, shortened: as §1
# [12] = molecular target: Neu5Ac(a2-3)Gal(b1-3)[Fuc(a1-4)]GlcNAc(b1-3)Gal(b1-4)[Fuc(a1-3)]GlcNAc
# Procedure, shortened: as §1
# [13] = molecular target: Neu5Ac(a2-3)Gal(b1-3)[Neu5Ac(a2-6)]GalNAc
# Procedure, shortened: as §1
# [14] = molecular target: Neu5Ac(a2-3)Gal(b1-4)GlcNAc(b1-2)Man(a1-3)[GlcNAc(b1-2)Man(b1-4)GlcNAc(b1-2)Man(a1-6)]Man(b1-4)GlcNAc(b1-4)GlcNAc
# Procedure, shortened: as §1
# [15] = molecular target: Neu5Ac(a2-3)Gal(b1-4)GlcNAc(b1-3)Gal(b1-4)GlcNAc
# Procedure, shortened: as §1
# [16] = molecular target: Neu5Ac(a2-3)Gal(b1-4)GlcNAc(b1-3)Gal(b1-4)GlcNAc(b1-3)Gal(b1-4)GlcNAc(b1-2)Man(a1-3)[Neu5Ac(a2-3)Gal(b1-4)GlcNAc(b1-3)Gal(b1-4)GlcNAc(b1-3)Gal(b1-4)GlcNAc(b1-2)Man(a1-6)]GalNAc
# Procedure, shortened: as §1
# [17] = molecular target: Neu5Ac(a2-3)Gal(b1-4)GlcNAc(b1-6)[Gal(b1-3)]GalNAc
# Procedure, shortened: as §1
# [18] = molecular target: Neu5Ac(a2-3)Gal(b1-4)[Fuc(a1-3)]GlcNAc(b1-3)GalNAc
# Procedure, shortened: as §1
# [19] = molecular target: Neu5Ac(a2-3)[GalNAc(b1-4)]Gal(b1-4)GlcNAc
# Procedure, shortened: as §1
# [20] = molecular target: Neu5Ac(a2-6)Gal(b1-4)GlcNAc(b1-2)Man(a1-3)[GlcNAc(b1-2)Man(b1-4)GlcNAc(b1-2)Man(a1-6)]Man(b1-4)GlcNAc(b1-4)GlcNAc
# Procedure, shortened: as §1
# [21] = molecular target: Neu5Ac(a2-6)Gal(b1-4)GlcNAc(b1-2)Man(a1-3)[Neu5Ac(a2-6)Gal(b1-4)GlcNAc(b1-2)Man(a1-6)]Man(b1-4)GlcNAc(b1-4)GlcNAc
# Procedure, shortened: as §1
# [22] = molecular target: Neu5Ac(a2-6)Gal(b1-4)GlcNAc(b1-2)Man(a1-3)[Neu5Ac(a2-6)Gal(b1-4)GlcNAc(b1-2)Man(a1-6)]Man(b1-4)GlcNAc(b1-4)[Fuc(a1-6)]GlcNAc
# Procedure, shortened: as §1
# [23] = molecular target: Neu5Ac(a2-6)Gal(b1-4)GlcNAc(b1-3)Gal(b1-4)GlcNAc(b1-3)Gal(b1-4)GlcNAc(b1-2)Man(a1-3)[Neu5Ac(a2-6)Gal(b1-4)GlcNAc(b1-3)Gal(b1-4)GlcNAc(b1-3)Gal(b1-4)GlcNAc(b1-2)Man(a1-6)]GalNAc
# Procedure, shortened: as §1
# [24] = molecular target: Neu5Ac(a2-6)GalNAc(b1-4)GlcNAc6S
# Procedure, shortened: as §1
# [25] = molecular target: Neu5Ac(a2-8)Neu5Ac(a2-8)Neu5Ac(a2-3)[Gal(b1-3)GalNAc(b1-4)]Gal(b1-4)Glc
# Procedure, shortened: as §1
# [26] = molecular target: Neu5Ac9Ac(a2-6)Gal(b1-4)GlcNAc
# Procedure, shortened: as §1
binder,measurement,setting,value
"BabA (Helicobacter pylori), O52269_HELPY (protein) AEDDGFYMSAGYQIGEAAQMVKNTKGIQELSDNYENLSNLLTRYSTLNTLIKLSADPSAVNAARENLGASAKNLIGDTKNSPAYQAVLLAINAAVGFWNVVGYVTQCGGNANGQKSTSSTTIFNNEPGYRSTSITCSLNGHMPGYYGPMSIENFKKLNEAYQILQTALKNGLPALKENNGTVNVTYSYTCSGEGNDNCSLQTTGVTNQNNGTKTETQTIDGKSVTTTISSKVVDSQ",glycan array binding signal (z-score),[1],-0.764
same,glycan array binding signal (z-score),[2],0.344
same,glycan array binding signal (z-score),[3],0.59
same,glycan array binding signal (z-score),[4],-0.267
same,glycan array binding signal (z-score),[5],-0.373
same,glycan array binding signal (z-score),[6],0.363
same,glycan array binding signal (z-score),[7],4.69
same,glycan array binding signal (z-score),[8],3.66
same,glycan array binding signal (z-score),[9],2.94
same,glycan array binding signal (z-score),[10],2.92
same,glycan array binding signal (z-score),[11],-0.83
same,glycan array binding signal (z-score),[12],0.749
same,glycan array binding signal (z-score),[13],0.266
same,glycan array binding signal (z-score),[14],-1.52
same,glycan array binding signal (z-score),[15],-0.291
same,glycan array binding signal (z-score),[16],9.34
same,glycan array binding signal (z-score),[17],1.93
same,glycan array binding signal (z-score),[18],0.626
same,glycan array binding signal (z-score),[19],-0.627
same,glycan array binding signal (z-score),[20],-0.829
same,glycan array binding signal (z-score),[21],-0.571
same,glycan array binding signal (z-score),[22],1.19
same,glycan array binding signal (z-score),[23],5.39
same,glycan array binding signal (z-score),[24],-0.637
same,glycan array binding signal (z-score),[25],0.344
same,glycan array binding signal (z-score),[26],-0.224
